In PubChem BioAssay (NCATS):
Results filed as inconclusive are left out. Activity calls are given as the source filed them. The call rests on the fitted dose curve.

Assay: Primary qHTS to identify inhibitors of SARS-CoV-2 cell entry (AID 1645846); further: nearly all actives have a fitted effect of over 45% in size
Settings: SARS-CoV-2 pseudovirus cell entry assay, luminescence; activity change, negative = inhibition: at 57.1 µM (top of the series) unless noted
Excerpt: Assay Provider: Wei Zheng, Ph.D.
National Center for Advancing Translational Sciences, National Institute of Health, Rockville, MD.
SARS-CoV-2 spike protein, within the viral envelope, mediates viral attachment and infection of host cells. The SARS-CoV-2 spike protein specifically binds to the host receptor ACE2 (Angiotensin-converting enzyme 2). This interaction promotes endocytosis of the viral particle, additional events lead to viral-host cell membrane fusion and release of the viral contents, allowing viral replication.
While SARS-CoV-2 requires BSL-3 facilities for live virus work, pseudotyped partices (PP) that incorporate SARS-CoV-2 spike proteins without replication elements could facilitate studies on viral entry mechanisms in a BSL-2 setting. This PP cell entry assay could also enable screening of small molecule compound libraries in BSL-2 setting to identify inhibitors of SARS-CoV-2 cell entry.
PROTOCOL TABLE (format as described by Inglese J, Shamu CE and Guy RK. 2007)
SEQUENCE No. (e.g., 1, 2, 3, etc.); […] (e.g., Cells, Incubation, Reagent, etc.); VALUE and DESCRIPTION.
1. Cells. Seed 1500 HEK293-ACE2 cells (Expi293F with stable expression of human ACE2) in 2 uL/well media (DMEM, 10% FBS, 1x L-glutamine, 1x Pen/Strep, 1 ug/ml puromycin) in white 1536-well assay plates (Greiner #782073).
2. Incubation. Incubate at 37C with 5% CO2 overnight (~16 h).
3. Compounds. Dispense 23 nL/well compounds in DMSO via pin transfer.
4. Incubation. Incubate for 1 hr at 37C 5% CO2.
5. Reagent. Dispense 2 uL/well of SARS-CoV-2-S pseudotyped particles. [a] PPs are produced with murine leukemia virus pseudotyping. [b] SARS-CoV-2-S is Wuhan-Hu-1 sequence (BEI #NR-52420) with C-terminal 19 amino acid truncation.
6. Centrifuge. […]
7. Incubation. Incubate at for 48 hr at 37C 5% CO2
8. Centrifuge. Remove supernatant with gentle centrifugation using a Blue Washer (BlueCat Bio).
9. Reagent. Dispense 4 uL/well of Bright-Glo Luciferase detection reagent (Promega #E2620).
10. Incubation. Incubate for 5 min at room temperature.
11. Detection. Read luminescence signal (Viewlux plate reader, PerkinElmer). Data was normalized with wells containing SARS-CoV-2-S PP as 100%, and wells containing bald PP (no fusion protein) as 0%.
Potency means the concentration at half of the fitted maximal effect.

SMILES	activity change, negative = inhibition	outcome	Potency
CC(C)(CO)[C@@H](O)C(=O)NCCC(=O)NCCSSCCNC(=O)CCNC(=O)[C@H](O)C(C)(C)CO	-13.3%		
ClCC1CO1 (stereo not given) (tested in a mixture with another compound)	-15.1%		
CC1(C)CCC2(CC1)N[C@@H](C(=O)N[C@@H]1CC[C@@H](C(N)=O)OC1)[C@H](c1ccnc(Cl)c1F)[C@]21C(=O)Nc2cc(Cl)ccc21	-20.9% [at 37.9 µM]		
CO[C@H]1O[C@@H]2O[C@@]3(C)CC[C@H]4[C@H](C)CC[C@@H]([C@@H]1C)[C@@]24OO3	-7.86%		
COC(=O)N[C@H](C(=O)N1CCC[C@H]1C(=O)Nc1ccc([C@@H]2CC[C@@H](c3ccc(NC(=O)[C@@H]4CCCN4C(=O)[C@@H](NC(=O)OC)C(C)C)cc3)N2c2ccc(C(C)(C)C)cc2)cc1)C(C)C	-22.9%		
N=C(N)c1ccc2nc(-c3cc(CC(=O)N[C@@H](CC(=O)O)C(=O)O)cc(-c4cc(S(N)(=O)=O)ccc4O)c3O)[nH]c2c1		inactive	
Fc1ccc2[nH]ccc2c1-c1nc(N2CCOCC2)c2sc(CN3CCN(CC4CC4)CC3)cc2n1			31.6 µM (active)
O=C(O)C1CCc2cc(C3CCCCC3)c(Cl)cc21 (stereo not given)	-32.2%		
COc1ccc2c(c1)OC(C)(C)C(c1ccccc1)C2c1ccc(OCCN2CCCC2)cc1 (stereo not given)			15.8 µM (active)
CO/N=C(\C(=O)N[C@@H]1C(=O)N2C(C(=O)O)=C(CSc3nnnn3C)CS[C@H]12)c1csc(N)n1	-27.5%		
CCOC(=O)[C@H](CS)NCCN[C@@H](CS)C(=O)OCC		inactive	
CN1C(=O)[C@@H](NC(=O)[C@H](CCC(F)(F)F)[C@H](CCC(F)(F)F)C(N)=O)N=C(c2ccccc2)c2ccccc21	-8.27%		
O=c1cc(N2CCOCC2)oc2c(-c3ccc4c(c3)OCCO4)csc12	-5.73%		
C=C1/C(=C/C=C2\CCC[C@]3(C)[C@@H]([C@H](C)CCCC(C)(C)O)CC[C@@H]23)C[C@@H](O)[C@@H](OCCCO)[C@@H]1O	-12.1%		
CC1(C)S[C@@H]2[C@@H](N3C(=O)[C@@H](c4ccccc4)NC3(C)C)C(=O)N2[C@H]1C(=O)O	-21.4%		
OC[C@H]1O[C@@H](c2ccc(F)c(Cc3cc4ccccc4s3)c2)[C@H](O)[C@@H](O)[C@@H]1O	-24.7%		
CC(C)C[C@H](NC(=O)[C@H](Cc1ccccc1)NC(=O)OCc1ccccc1)C(=O)C=O			14.1 µM (active)
O=C1OC(COc2ccccc2[N+](=O)[O-])CC1Cc1ccccc1 (stereo not given)	-2.39%		
NC[C@@H]1O[C@H](O[C@H]2[C@H](O)[C@H](O[C@H]3[C@@H](O)[C@H](N)C[C@H](N)[C@H]3O[C@H]3O[C@H](CN)[C@H](O)[C@H](O)[C@H]3N)O[C@@H]2CO)[C@@H](N)[C@@H](O)[C@@H]1O	-25.4% [at 5.25 µM]		
C[C@H](CCC(=O)O)[C@H]1CC[C@H]2[C@@H]3[C@H](O)C[C@@H]4C[C@H](O)CC[C@]4(C)[C@H]3C[C@H](O)[C@]12C		inactive	

SMILES	activity change, negative = inhibition	outcome	Potency
CCCCCCCCCCCCCCCCOc1nc2ccc(C)cc2c(=O)o1	-28.4%		
NS(=O)(=O)c1ccc(Cc2c(-c3cccc(-c4ccccc4)c3)nn(-c3nc(C(=O)O)cs3)c2CC2CC2)cc1	-32.8%		
CC(C)(O)CS(=O)(=O)Nc1ccc2c(c1)CCN(C(=O)COc1cccnc1)C2	-97.4%		
C[C@H](NC(=O)CCC(F)(F)F)C(=O)N[C@@H]1C(=O)N(CCO)c2ncccc2-c2ccccc21	-2.66%		
O=S(O)CNc1ccc(S(=O)(=O)c2ccc(NCS(=O)O)cc2)cc1	3.29%		
CO[C@H]1C[C@@H]2CC[C@@H](C)[C@@](O)(O2)C(=O)C(=O)N2CCCC[C@H]2C(=O)O[C@H]([C@H](C)C[C@@H]2CC[C@@H](OC(=O)C(C)(CO)CO)[C@H](OC)C2)CC(=O)[C@H](C)/C=C(\C)[C@@H](O)[C@@H](OC)C(=O)[C@H](C)C[C@H](C)/C=C/C=C/C=C/1C	-29.8% [at 27.1 µM]		
O=C(O)CC1CCC(c2ccc(-c3ccc(Nc4ccc(C(F)(F)F)nc4)cn3)cc2)CC1 (stereo not given)	-24.6%		
CC(C)=C/C(C)=N\Nc1nncc2ccccc12		inactive	
CCC(C(=O)O)[C@H]1CC[C@H](C)[C@H]([C@@H](C)[C@H](O)[C@H](C)C(=O)[C@H](CC)[C@H]2OC3(C=C[C@@H](O)[C@]4(CC[C@@](C)([C@H]5CC[C@](O)(CC)[C@H](C)O5)O4)O3)[C@H](C)C[C@@H]2C)O1 (stereo not given in full)			0.794 µM (active)
OC(CN1CCCCC1)c1cc(-c2ccccc2)on1 (stereo not given)	-15.3%		
CN1CCN(c2ccc(C(=O)Nc3n[nH]c4ccc(Cc5cc(F)cc(F)c5)cc34)c(NC3CCOCC3)c2)CC1			28.2 µM (active)
CC(C)(S)[C@H](N)C(=O)O	-28.5% [at 5.25 µM]		
CN1CCCN(C(=O)c2cccc(-c3ccc(/C=C4/C(=O)Nc5ccc(Cl)cc54)o3)c2)CC1			1 µM (active)
Cc1nc(NC(=O)N2CCC[C@H]2C(N)=O)sc1-c1csc(C(C)(C)C)n1		inactive	
Cc1c(O)cccc1C(=O)NC(CSc1ccccc1)C(O)CN1CC2CCCCC2CC1C(=O)NC(C)(C)C (stereo not given)			31.6 µM (active)
Cc1cc(-c2cc(OC(=O)c3ccccc3)ccc2Cl)cc2nnc(Nc3ccc(OCCN4CCCC4)cc3)nc12	-21.1% [at 27.1 µM]		
Nc1cc(COc2c(Cl)cc(C[C@H](N)C(=O)O)cc2Cl)c2oc(-c3ccccc3)nc2c1	-18.9%		
CC(C)n1c(/C=C/[C@H](O)C[C@H](O)CC(=O)O)c(-c2ccc(F)cc2)c2ccccc21			inactive
O=C(/C=C/c1cccc(S(=O)(=O)Nc2ccccc2)c1)NO	-13.6%		
CCCC[C@@H](C=O)NC(=O)[C@H](CC(C)C)NC(=O)OCc1ccccc1	-89.9%		
